Experimental data as given in PubChem BioAssay (NCATS).
Inconclusive results are not listed. Active and inactive are the calls of the source. Calls follow the shape of the full dose curve. Bridge positions count the residues as written; N and C are the ends. Peptide text beside a SMILES is read from it.

Assays:
[1] = Primary qHTS for Huh7 cytotoxicity: counterscreen for inhibitors of MERS-S pseudotyped particle cell entry (AID 1479147); settings: outcome: dose series up to 57.1 µM unless noted
[2] = Primary qHTS for inhibitors of MERS-S pseudo-typed particle cell entry (AID 1479149); settings: outcome: dose series up to 57.1 µM unless noted; also: nearly all actives have a fitted effect of over 60% in size
[3] = Primary qHTS for Vero E6 cytotoxicity: counterscreen for inhibitors of SARS-S pseudo-typed particle cell entry (AID 1479150); settings: outcome: dose series up to 57.1 µM unless noted
[4] = Cytotoxicity counterscreen for inhibitors of SARS-CoV-2 cell entry (AID 1645845); settings: outcome: dose series up to 57.1 µM unless noted; also: nearly all actives have a fitted effect of over 50% in size
How it was run: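 Expi293F/hACE2 cells seeded overnight; cpd pin-transferred in DMSO, 1 h preincubation, + media, 48 h 37 C 5% CO2; ATPLite 1step luminescence; normalized to cells and no cells.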

[5] = Primary qHTS to identify inhibitors of SARS-CoV-2 cell entry (AID 1645846); settings: SARS-CoV-2 pseudovirus cell entry assay, luminescence; activity change, negative = inhibition: at 57.1 µM (top of the series) unless noted; also: nearly all actives have a fitted effect of over 45% in size
How it was run: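 Luminescence readout (Bright-Glo luciferase) 48 h after pseudoparticle addition. HEK293-ACE2 cells, 1500/well; compound pre-incubation 1 h; Normalized to spike PP and bald PP.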

COc1ccc2c(=O)c(C)c(-c3ccccc3)oc2c1CN(C)C
inactive: Potency [1] | Potency [2] | Potency [3] | Potency [4]

CCCCCCCCCCCCOC(=O)CS(=O)(=O)O
inactive: Potency [1] | Potency [2] | Potency [3] | Potency [4]

CCC(c1ccccc1)c1c(O)c2ccccc2oc1=O (stereo unspecified)
inactive: Potency [1] | Potency [2] | Potency [3] | Potency [4]

C[C@H](Cc1cc2c(c(C(N)=O)c1)N(CCCO)CC2)NCCOc1ccccc1OCC(F)(F)F
inactive: Potency [1] | Potency [2] | Potency [3] | Potency [4]

O=C(O)C(O)[C@H](O)[C@H](O)[C@H](O)[C@H](O)CO (stereo partly specified)
inactive: Potency [1] | Potency [2] | Potency [3] | Potency [4]

O=P(O)(O)OC(CO)CO
inactive: Potency [1] | Potency [2] | Potency [3] | Potency [4]

Cc1ccc(/C(=C\CN2CCCC2)c2cccc(/C=C/C(=O)O)n2)cc1
inactive: Potency [1] | Potency [2] | Potency [3] | Potency [4]

CC1CC(OC(=O)C(O)c2ccccc2)CC(C)(C)C1 (stereo unspecified)
inactive: Potency [1] | Potency [2] | Potency [3] | Potency [4]

O=C(Nc1ccc(O)cc1)c1ccccc1O
inactive: Potency [1] | Potency [2] | Potency [3] | Potency [4]

Cc1[nH]cnc1C[C@H]1CCc2c(C)c3ccccc3n2C1=O
inactive: Potency [1] | Potency [2] | Potency [3] | Potency [4]

Cc1cc(CC(C)C[Si](C)(O[Si](C)(C)C)O[Si](C)(C)C)c(O)c(-n2nc3ccccc3n2)c1 (stereo unspecified)
inactive: Potency [1] | Potency [2] | Potency [3] | Potency [4]

C=CC1(C)CC(=O)C2(O)C(C)(O1)C(OC(C)=O)C(OC(=O)CCN(C)C)C1C(C)(C)CCC(O)C12C (stereo unspecified)
inactive: Potency [1] | Potency [2] | Potency [3] | Potency [4]

Cn1nnnc1SCC1=C(C(=O)O)N2C(=O)[C@@H](NC(=O)[C@H](OC=O)c3ccccc3)[C@H]2SC1
inactive: Potency [1] | Potency [2] | Potency [3] | Potency [4]

COc1ccc(CNCC(O)COc2ccc3[nH]c(=O)ccc3c2)cc1OC (stereo unspecified)
inactive: Potency [1] | Potency [2] | Potency [3] | Potency [4]

CCCCCCCCCCCCCCCC(=O)OCC(O)C1OC(=O)C(O)=C1O (stereo unspecified)
inactive: Potency [1] | Potency [2] | Potency [3] | Potency [4]

O=C(O)CCC/C=C\C[C@@H]1[C@@H](/C=C/[C@@H](O)COc2cccc(Cl)c2)[C@H](O)C[C@@H]1O
inactive: Potency [1] | Potency [2] | Potency [3] | Potency [4]

N[C@H](Cc1cnc[nH]1)C(=O)O
inactive: Potency [1] | Potency [2] | Potency [3] | Potency [4]

OC(c1ccccc1)(c1ccccc1)C12CC[N+](CCOCc3ccccc3)(CC1)CC2
inactive: Potency [1] | Potency [2] | Potency [3] | Potency [4]

COC(=O)[C@@H](N)CS
inactive: Potency [1] | Potency [2] | Potency [3] | Potency [4]

CC1(C)S[C@@H]2[C@H](NC(=O)[C@H](NC(=O)N3CCN(S(C)(=O)=O)C3=O)c3ccccc3)C(=O)N2[C@H]1C(=O)O
inactive: Potency [1] | Potency [2] | Potency [3] | Potency [4]
-10%: activity change, negative = inhibition [5]

CN[C@@H]1[C@@H](O)[C@@H](O[C@@H]2[C@@H](O)[C@H](OC3O[C@H](CN)[C@@H](O)[C@H](O)[C@H]3O)[C@@H](N)C[C@H]2NC(=O)[C@@H](O)CN)OC[C@]1(C)O (stereo partly specified)
inactive: Potency [1] | Potency [2] | Potency [3] | Potency [4]

COc1cc(N)cn[n+]1-c1ccccc1
inactive: Potency [1] | Potency [2] | Potency [3] | Potency [4]

CN(C)CCC(O)(c1ccccc1)c1ccccc1Cl (stereo unspecified)
inactive: Potency [1] | Potency [2] | Potency [3] | Potency [4]

C[C@@H]1NC(=O)[C@@H]2CCCN2C(=O)[C@H](CC(N)=O)NC(=O)[C@@H]2CSSC[C@H](N)C(=O)N[C@H]3CSSC[C@H](NC1=O)C(=O)N[C@@H]([C@@H](C)O)C(=O)NCC(=O)N[C@H](C(=O)N[C@@H](Cc1ccc(O)cc1)C(=O)O)CSSC[C@H](NC(=O)[C@H](Cc1ccc(O)cc1)NC(=O)[C@H](CCC(=O)O)NC3=O)C(=O)N2 (H-CCEYCCNPACTGCY-OH; disulfide 1-6, 2-10, 5-13)
-24.4% [at 27.1 µM]: activity change, negative = inhibition [5]
inactive: Potency [1] | Potency [2] | Potency [3] | Potency [4]

CC(OC(=O)NCC1(CC(=O)O)CCCCC1)OC(=O)C(C)C (stereo unspecified)
inactive: Potency [1] | Potency [2] | Potency [3] | Potency [4]

CC1CCC(C(C)C)C(OC(=O)c2ccccc2O)C1 (stereo unspecified)
inactive: Potency [1] | Potency [2] | Potency [3] | Potency [4] | Potency [5]

CNCc1cc(-c2ccccc2F)n(S(=O)(=O)c2cccnc2)c1
inactive: Potency [1] | Potency [2] | Potency [3] | Potency [4]

Cc1c(C)c2c(c(C)c1OC(=O)CCC(=O)O)CC[C@@](C)(CCC[C@H](C)CCC[C@H](C)CCCC(C)C)O2
inactive: Potency [1] | Potency [2] | Potency [3] | Potency [4]

CC1CCCCN1CCCOC(=O)c1ccccc1 (stereo unspecified)
inactive: Potency [1] | Potency [2] | Potency [3] | Potency [4]

CCCCC(O)c1ccccc1 (stereo unspecified)
inactive: Potency [1] | Potency [2] | Potency [3] | Potency [4]

CNc1ncc(-c2ccc3c(=O)c(C(=O)O)cn(C4CC4)c3c2C)cc1C
inactive: Potency [1] | Potency [2] | Potency [3] | Potency [4]

CCCCCCCCCCCCCCCCCC(=O)NCCCC[C@H](NC(=O)CC[C@@H](NC(=O)[C@H](C)NC(=O)[C@@H](C)O[C@H]1[C@H](O)[C@@H](CO)OC(O)[C@@H]1NC(C)=O)C(N)=O)C(=O)O (stereo partly specified)
inactive: Potency [1] | Potency [2] | Potency [3] | Potency [4]
